Source: PubChem BioAssay (NCI)
About 83,000 compounds went through this panel and 20% of them were active in at least one assay; those are over-represented in the sample as a whole.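 Percent growth is the endpoint: 0 to 100 indicates growth inhibition (40 means 60% inhibition), 0 means no net growth, and negative values indicate cell death.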 Values without a mark were called inactive. Activity calls are given as the source filed them. Rule for the calls: active = growth percent below 10; inactive = the rest.

system: NCI-H522 lung; test: NCI-60 one-dose screen, 48 h (100 = growth as untreated, 0 = no growth, -100 = all killed); settings: 10 µM unless noted

Structure (SMILES) | growth
NC1=NN=C(N)C1=Cc1cc2ccccc2n2nnnc12 | 95%
C=C1C(=O)O[C@H]2[C@H]1CC/C(CNC(=O)/C=C/c1cccc(OC)c1)=C\CC[C@@]1(C)O[C@@H]21 | -69.4% (active)
CNC(=O)c1cc(Cn2nc(C)c(NC(=O)Nc3ccc(Cl)c(C(F)(F)F)c3)c2C)ccn1 | 71.5%
Cc1ccc(/C=N/NC(=O)CSc2nc3ccccc3c(=O)n2Cc2ccc(S(N)(=O)=O)cc2)cc1 | 42.5%
O=C(Cc1ccc(/C=C/C(=O)c2ncc[nH]2)cc1)Nc1ccc(Cl)cc1 | 34.2%
CCCOC(=O)N[C@H]1CCc2c(Cl)c(OC)c(OC)c(OC)c2-c2ccc(SC)c(=O)cc21 | 12.3%
O=S(=O)(NCCCNc1nccc(-c2c(-c3cccc(O)c3)nc3occn23)n1)c1ccc(Cl)cc1 | 87.6%
COc1cc2c(=O)n(CCN(C)C)c3c4cc5c(cc4ccc3c2cc1OC)OCO5 | -37.9% (active)
C=CC(=O)N[C@@H](/C=C/C(=O)OCC)Cc1ccc(-c2cc(Cl)cc(Cl)c2)cc1 | 3.13% (active)
NC(=NCCCOc1ccc(F)cc1)Nc1ccc(I)cc1 | 56.9%
Cc1cc2nc3c4cccc(O)c4n(CCN(C)C)c3nc2cc1C | 31%
Oc1ccc(C(c2ccc(O)cc2)c2ccc(Br)cn2)cc1 | 42.6%

system: A549/ATCC NSCLC; test: as above; settings: 10 µM unless noted

Structure (SMILES) | growth
COc1cc(C=O)ccc1OC1OC(COC(C)=O)C(OC(C)=O)C(OC(C)=O)C1OC(C)=O (centres undefined) | 94.8%
CC1=CCC(OC(=O)C(C)(O)CCC(O)(C(=O)OC2(C)C=CC(O)(C(C)C)CC2)C(C)C)(C(C)C)CC1 (centres undefined) | 101%
CC(=O)Nc1cccc(-c2ccc3c(c2)NC(=O)/C3=C\c2ccc[nH]2)c1 | 40.4%
CC(C)(C)c1ccc(NS(=O)(=O)c2ccc3nc(NC(=O)c4cnccn4)[nH]c3c2)cc1 | 38.8%
CC(C)(C)c1cc(/C=N/NC(=O)c2ccccc2NC(=O)c2cccs2)c(O)c(C(C)(C)C)c1 | 12.8%
C#CCNC(=O)[C@H](Cc1ccccc1)NC(=O)[C@]12CC[C@@H](C(=C)C)[C@@H]1[C@H]1CC[C@@H]3[C@@]4(C)CCC(=O)C(C)(C)[C@@H]4CC[C@@]3(C)[C@]1(C)CC2 | 53.9%
CCCCCCNC(=O)Oc1ccc(/C(=C(\C)c2ccccc2)c2ccc(OCCCN(C)C)cc2)cc1 | 72.7%
CC(=O)Nc1ccc(-c2ccc3c(c2)NC(=O)/C3=C\c2ccc[nH]2)cc1 | 92.4%
CCCCOc1ccc(/C=N/Nc2cc(C)nc3ccc(Br)cc23)cc1 | 34.5%
COc1cc(/C(C)=C(\c2ccc(Cl)cc2)c2ccc(OCCN(C)C)cc2)ccc1F | 63.4%
O=C(/C=C/c1ccc(Cl)cc1)c1ccc(NC(=O)N2CCN(c3cc4c(cc3F)c(=O)c(C(=O)O)cn4C3CC3)CC2)cc1 | 95.8%
O=C(c1nc2ccccc2[nH]1)C1C(c2ccc(Cl)cc2)C2CC3CCCC[C@H]3N2[C@@]12C(=O)Nc1cc(Cl)ccc12 (some centres undefined) | 35.2%
O=C(NCCNc1nccc(-c2c(-c3cccc(F)c3)nc3sccn23)n1)c1ccc(Cl)cc1 | 34.8%
O=C(CCN1CCCC1)Nc1ccc2c(NCCCc3ccccc3)c3ccccc3nc2c1 | 15.5%
N#CC1=C(/N=C/c2ccccc2)Oc2c(ccc3ccccc23)C1c1ccc([N+](=O)[O-])cc1 (centres undefined) | 101%
Brc1ccc(Nc2csc(-c3ccccn3)n2)cc1 | 99.4%
COc1cc(/C(C)=C(\c2ccc(Cl)cc2)c2ccc(OCCN3CCCC3)cc2)ccc1F | 57.1%
CC(=O)N1c2ccccc2NC2=C(C(=O)NC2(C)C)C1c1ccco1 (centres undefined) | 96.5%
CCOC(=O)CSc1nc2ccccc2c(=O)n1Cc1ccc(S(N)(=O)=O)cc1 | 98%
CCCCOc1ccc(/C(C)=N/Nc2cc(C)nc3ccc(Br)cc23)cc1 | 92.5%
COc1cc2c(c(O)c1Cl)C(=O)c1c(O)cc(C[C@H](C)O)cc1[C@H]2[C@H]1c2cc(C[C@H](C)O)cc(O)c2C(=O)c2c1cc(OC)c(Cl)c2O | 12.5%
O=C(c1ccccc1)N1N=C(c2ccc(-n3ccc(C(F)(F)F)n3)c(F)c2)CC1c1ccc[nH]1 (centres undefined) | 99.9%
